# Unmarked numbers belong to inactive results. The source made the active and inactive calls.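 The calls were made as follows: active = inhibition above the hit cutoff set in the earlier primary screen (cut at about 27% in these data); inactive = the rest.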
# Molecular target: Protein phosphatase methylesterase 1 (Homo sapiens) (UniProt Q9Y570)
# Assay: human PME-1 methylesterase inhibition confirmation – biochemical, fluorescence polarization, FP-Rh probe, triplicate (AID 2171);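 also: 0% = enzyme with DMSO and 100% = wells lacking PME-1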
# Conditions: recombinant PME-1, FP-Rh probe fluorescence polarization; at 5.9 µM; active compounds read high
# Protein phosphatase methylesterase 1 (Homo sapiens), sequence (Q9Y570 whole entry, looked up): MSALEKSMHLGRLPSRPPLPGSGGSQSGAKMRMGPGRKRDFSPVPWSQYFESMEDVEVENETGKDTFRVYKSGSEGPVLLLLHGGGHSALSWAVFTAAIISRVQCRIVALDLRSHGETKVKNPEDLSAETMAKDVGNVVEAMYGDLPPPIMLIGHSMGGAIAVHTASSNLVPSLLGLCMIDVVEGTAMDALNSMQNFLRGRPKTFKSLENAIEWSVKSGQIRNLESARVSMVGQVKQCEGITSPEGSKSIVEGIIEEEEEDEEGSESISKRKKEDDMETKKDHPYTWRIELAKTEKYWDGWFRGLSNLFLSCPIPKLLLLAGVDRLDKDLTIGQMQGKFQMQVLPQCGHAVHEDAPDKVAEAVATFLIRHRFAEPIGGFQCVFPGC
row,SMILES,inhibition
1,COc1cccc(Oc2ccc(S(=O)(=O)N3CCCC3)cc2[N+](=O)[O-])c1,21.4%
2,CN(C)S(=O)(=O)c1cccc(NC(=O)c2cc([N+](=O)[O-])ccc2N2CCCCC2)c1,43.2% (active)
3,Cc1ccc(NC(=S)NC(=O)c2ccc(-c3ccc(Cl)cc3)o2)c(O)c1,22.9%
4,COc1ccc(NC(=O)C2CCN(C(=O)c3cccs3)CC2)cc1OC,5.2%
5,COc1ccccc1NC(=O)CCC(=O)Nc1nnc(C(F)(F)F)s1,4.64%
6,Cc1cc(N/N=C/c2ccc(O)c(C)c2O)nc(-c2ccccc2O)n1,27.9% (active)
7,CCN(CC)C(=O)c1csc(Nc2cccc3ccccc23)n1,23.8%
8,CC(C)c1ccc2c(c1)C1(NN=C(c3ccccc3)S1)C(=O)N2 (stereo unspecified),33.9% (active)
9,COc1cc2cc3c(N)c(C(=O)NCc4ccco4)sc3nc2cc1OC,110% (active)
10,Cc1cccc2c(N=O)c(O)[nH]c12,54.3% (active)
11,C#CCN1c2ccccc2Sc2cccnc21,1.92%
12,Cn1c(=O)c(NCCc2ccccc2)c2c3c(cccc31)C(=O)c1ccccc1-2,177% (active)
13,O=c1[nH]nc(CNc2ccc(O)cc2)c2ccccc12,8.74%
14,COc1ccccc1N1CCN(C(=O)C2CCN(S(=O)(=O)c3ccc(C)cc3)CC2)CC1,15.3%
15,CCN(CC)C(=O)C1c2ccccc2Oc2ccccc21,7.22%
16,CCn1c(CSc2nnc(-c3ccncc3)n2C)nc2cc(C(=O)O)ccc21,51.5% (active)
